Data taken from PubChem BioAssay (NCI).
This is part of a sample that, as a whole, favours compounds with a hit. Of some 83,000 tested, about 20% had one in any assay.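 How to read the values: 0–100, growth inhibition (40 = 60% inhibited); 0, no net growth; -100 to 0, cell death (-40 = 40% of starting cells died; -100 = all dead).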 Unmarked numbers belong to inactive results. Calls of active or inactive are those of the source. Rule for the calls: active = growth percent below 10; inactive = the rest.

Key:
Experiment in all cases: NCI-60 one-dose screen, 48 h (100 = growth as untreated, 0 = no growth, -100 = all killed)
Conditions in all cases: 10 µM unless noted
[1] = system: NCI-H23 lung
[2] = system: NCI-H322M lung
[3] = system: HOP-62 NSCLC
[4] = system: NCI-H460 lung
[5] = system: HOP-92 NSCLC
[6] = system: NCI-H522 lung
[7] = system: 786-0 renal
[8] = system: COLO 205 colon
[9] = system: DU-145 prostate
[10] = system: K-562 leukemia
[11] = system: MALME-3M melanoma
[12] = system: MDA-MB-231 breast
[13] = system: RXF 393 renal
[14] = system: SF-268 CNS
[15] = system: SF-295 CNS
[16] = system: SF-539 CNS
[17] = system: UACC-257 melanoma
[18] = system: M14 melanoma
[19] = system: HCT-15 colon
[20] = system: A549/ATCC NSCLC

SMILES	growth [1]	growth [2]	growth [3]	growth [4]	growth [5]	growth [6]	growth [7]	growth [8] [%]	growth [9]	growth [10]	growth [11]	growth [12]	growth [13]	growth [14]	growth [15]	growth [16]	growth [17]	growth [18]	growth [19]	growth [20] [%]
O=c1oc2ccc(Br)cc2c(=O)n1-c1ccc(Cl)cc1F	2.82% (active)	5.97% (active)	2.2% (active)	2.87% (active)	-12.6% (active)	-1.53% (active)	-1.15% (active)	21.5	16.4%	6% (active)	-30.6% (active)	-22.6% (active)	4.25% (active)	8.43% (active)	-58.4% (active)	4.14% (active)	-10.6% (active)	-11.9% (active)	0.07% (active)	
CCOC(=O)C1=C(C)N=c2s/c(=C\c3cc(Cl)ccc3O)c(=O)n2C1c1ccc(OC)cc1 (stereo not given)	88.1%	104%	110%	91.6%	69.2%		94.6%	101	107%	73.8%	109%	95.1%	80.9%	107%	111%	118%	101%	88.4%	98.6%	94.9
CCn1c(-c2nonc2Nc2ccc(OC)cc2)nc2ccccc21	107%	105%	115%	109%	134%	89%	95.1%	124	113%	118%	120%		120%	110%	132%	107%	104%	104%	97.7%	
COc1ccc(/C=C/C(=O)c2c(C)nc3ccccc3c2/C=C/c2ccccc2)c(OC)c1	73.4%	89.3%	108%	80.3%	66.8%		94.1%	94.7	90.4%	69.6%	106%	68.9%	89.6%	80.7%	90.9%	100%	104%	97.3%	72.2%	78.5
O=S(=O)(c1ccc(NC(=S)NC23CC4CC(CC(C4)C2)C3)cc1)N1CCCCC1	95.5%	102%	107%	36.3%	-8.91% (active)		92.3%	119	41.4%	7.73% (active)	86.5%	102%	115%	66.6%	58.1%	107%	96.9%	72.3%	82.8%	72.5
COC(=O)/C(=C\c1c(-c2ccccc2)[nH]c2ccccc12)S(C)(=O)=O	33.9%	63.8%		12.5%	65.4%	47.1%	38.1%	24.3	-5.09% (active)	17.2%	74.1%	49.7%		26.8%	32%	4.74% (active)	67.4%	14.9%	34.5%	38.6
Clc1ccc(Nc2nnc(-c3ccc4c(c3)OCO4)o2)cc1	101%	98.9%		103%	99.8%	80.9%	97.9%	107	98.9%	62.4%	99%	108%	130%	107%	115%	104%	100%	102%	95.8%	97.8
CC(C)Cn1c2c(c(=S)[nH]c1=O)CCC2	104%	103%		105%	113%	96.1%	104%	117	111%	103%	103%	101%	109%	98.6%	107%	97.4%	109%	105%	105%	103
